From PubChem BioAssay AID2158 (National Center for Advancing Translational Sciences (NCATS), 2009) come the findings set out here.

Each structure is given as a SMILES string. Where “and” joins values, the source holds several entries; their conditions need not be identical. Identical values can stand only once. Results filed as inconclusive are left out. A number with no mark means an inactive call. Calls of active or inactive are those of the source. The call rests on the fitted dose curve; in most records, active means well fitted inhibition curve with a large enough effect; inconclusive means small, poorly fitted or top-dose-only effect; inactive means no such curve, though single readings can be large or run the other way.
Potency means the concentration at half of the fitted maximal effect.

Cruzipain (Trypanosoma cruzi), sequence (P25779 123-467 limits assumed): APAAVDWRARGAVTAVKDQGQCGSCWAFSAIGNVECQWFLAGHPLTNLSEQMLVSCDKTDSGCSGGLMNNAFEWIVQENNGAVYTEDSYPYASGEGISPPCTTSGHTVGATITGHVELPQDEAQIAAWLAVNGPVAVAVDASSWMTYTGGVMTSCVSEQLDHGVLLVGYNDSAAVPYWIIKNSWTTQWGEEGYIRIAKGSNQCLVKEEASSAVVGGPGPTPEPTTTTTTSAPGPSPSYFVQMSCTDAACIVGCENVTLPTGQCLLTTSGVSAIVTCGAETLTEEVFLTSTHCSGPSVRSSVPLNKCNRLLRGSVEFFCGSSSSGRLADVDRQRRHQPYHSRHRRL

The assay concerns the target Cruzipain (Trypanosoma cruzi) (UniProt P25779). Nature of the assay: Confirmation qHTS Assay for Inhibitors of Cruzain. Further: nearly all actives have a fitted effect of over 40% in size.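 On activity change, negative = inhibition: plate controls were uninhibited enzyme control for no effect and buffer wells lacking enzyme for full effect.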 The following applies: purified cruzain, Z-FR-AMC fluorescence, 0.01% Triton. The procedure, abridged: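 Reaction progress from the 60 s rise in AMC fluorescence (ex 360, em 450 nm) after adding 2 uM Z-FR-AMC. Before this, 1.5 nM cruzain sat 15 min at room temperature with compound in pH 5.5 acetate buffer with 5 mM DTT and 0.01% Triton X-100.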
A general note: qHTS replaces the single test concentration by a dilution series.
For the compound `O=C(COC(=O)CNS(=O)(=O)c1ccc(F)c(F)c1F)Nc1ccc(OC(F)F)cc1`, the activity change, negative = inhibition is -11.4%.
In the case of `O=C(NCCc1nc2ccccc2n1CCOc1ccc2ccccc2c1)C1CCCCC1`, the Potency was 3.55 µM (active).
As for `CCn1nc(-c2ccccc2C)nc2c(=O)n(C)c(=O)nc1-2`, the Potency is 0.631 µM (active).
Still for that read-out and setting: next, `O=C(CNC(=O)C1CCCCC1)OC(C(=O)Nc1cc(C(F)(F)F)ccc1Cl)c1ccccc1` (centres undefined): 5.01 µM (active).
As to `CC(C)CC(=O)OC1C(N2CCOCC2)c2c(ccc(/C=C/C(=O)N3CCOCC3)c2O)OC1(C)C` (centres undefined), the activity change, negative = inhibition was -26%.
On the same count and under the same terms, next, `C=Cn1ccnc1P(=S)(c1ccc2c(c1)c1ccccc1n2CC)c1nccn1C=C`: -8.46%; `CCc1ccc(C(=O)COC(=O)CNC(=O)COc2ccccc2)cc1`: 35.9%.
In the case of `O=C(Cc1ccccc1)NCC(=O)OCC(=O)c1ccc2ccccc2c1`, the activity change, negative = inhibition was -9.73%.
Consider `COc1ccccc1OCCn1c(CCNC(=O)C2CCCCC2)nc2ccccc21`, for which the Potency was 1.41 µM (active).
Consider `N#Cc1nc(N2CCCCC2)nc(N2CCOCC2)n1`, for which the Potency is 2.82 µM (active).
For the compound `CC(C)Nc1nc(C#N)nc(NC(C)C)n1`, the Potency was 28.2 µM (active).
Take `O=C(OCN1C(=O)c2ccccc2C1=O)/C(=C\c1ccco1)NC(=O)c1ccccc1`: the Potency was 1.12 µM (active).
For the compound `N#Cc1nc(Nc2cccc(F)c2)nc(NC2CCCC2)n1`, the Potency was 0.0794 µM (active).
Regarding `COc1ccccc1CCNC(=O)CNC(=O)c1ccc2ccccc2c1`, the activity change, negative = inhibition is -7.19%.
With `CCOc1ccc(C(=O)COC(=O)CNC(=O)C2CCCCC2)cc1`, the Potency is 3.16 µM (active).
Consider `Cc1cccc(OCCn2c(CCNC(=O)C3CCCCC3)nc3ccccc32)c1`, for which the Potency was 0.891 µM (active).
As for `COc1ccc2cc3cc(C(=O)NCCCN4CCOCC4)oc3nc2c1`, the activity change, negative = inhibition is -114%.
For the compound `Cc1cccc(C)c1OCCn1c(CCNC(=O)C2CCCCC2)nc2ccccc21`, the Potency was 1.12 µM (active).
Take `CCSc1nnc(NC(=O)/C=C/c2ccc3c(c2)OCO3)s1`: the activity change, negative = inhibition was -48.4%.
As for `Cc1csc(N/N=C/c2ccc(O)c([N+](=O)[O-])c2)n1`, the activity change, negative = inhibition was -63.9%.
For the compound `Cc1ccccc1OCC(=O)NCC(=O)OCC(=O)c1ccc2c(c1)CCCC2`, the activity change, negative = inhibition was -3.79%.
As for `CC(C)(C)OC(=O)CC(=O)NNC(=O)c1nc2ccccc2[nH]1`, the activity change, negative = inhibition was 3.76%.
As for `CCC(C)[C@@H](N)C(=O)N/N=C/c1ccc2ncccc2c1` (some centres undefined), the Potency is 22.4 µM (active).
`N#Cc1nc(Nc2ccc(-c3ccccc3)cc2)nc(NC2CCCC2)n1`: the Potency was 3.98 µM (active).
As for `Cc1ccc(CN(Cc2cc3cc(C)ccc3[nH]c2=O)Cc2nnnn2Cc2ccccc2)cc1`, the activity change, negative = inhibition was -18.6%.
On to `Cc1ccccc1OCC(=O)NCC(C)NC(=O)COc1ccccc1C` (centres undefined), for which the activity change, negative = inhibition is 36.5%.
Turning to `Cc1ccc(C(=O)NCCn2c(N)c(C#N)c3nc4ccccc4nc32)cc1`, the activity change, negative = inhibition is -28.5%.
Still for that read-out and setting: to `CC(=O)c1nnn(-c2nc(C#N)nc(N3CCOCC3)n2)c1C` belongs 4.76%; to `CCCCNC(=O)Cn1c(SCc2ccccc2C)nc2ccncc21`, -24.9%; to `c1ccc(CNCc2nnc(-c3cc4ccccc4[nH]3)o2)cc1`, -1.64%.
For `CCc1ccc(OCCn2c(CCNC(=O)C3CCCCC3)nc3ccccc32)cc1`, the Potency was 2.24 µM (active).
In the case of `COc1cccc(OC)c1-c1nn2c(-c3n[nH]c4c3CCC4)nnc2s1`, the activity change, negative = inhibition was -13% and -10.1%.
On to `O=[S+]([O-])(/C=C/c1nc(Nc2cc(F)cc(F)c2)c2ncn(CC(F)F)c2n1)c1ccccc1`, for which the activity change, negative = inhibition was -11.8%.
For `Cc1cc(C)cc(OCCn2c(CCNC(=O)C3CCCCC3)nc3ccccc32)c1`, the Potency was 631 nM (active) and 2.24 µM (active).
Regarding `CCOC(=O)C(C(=O)OCC)N(C#N)c1nc(SC)nc(N(C)C)n1`, the Potency was 5.01 µM (active).
On the same count and under the same terms, next, `CC[C@@H](C)[C@H](NC(=O)OC(C)(C)C)c1nnc(S(=O)(=O)Cc2cc(C)ccc2C)o1`: 14.1 µM (active); `N#Cc1nc(N(c2ccccc2)c2ccccc2)nc(-n2cccc2)n1`: 2.51 µM (active).
Consider `O=C(Cn1cc(CN(Cc2ccccc2)Cc2ccccc2)nn1)Nc1cc(C(F)(F)F)ccc1Cl`, for which the activity change, negative = inhibition is -13.2%.
For the compound `Cc1cc(OCC(=O)Nc2ccc(N3CCCC3)cc2)cc(C)c1Cl`, the activity change, negative = inhibition is -30.4%.
